Consider 21 compounds from PubChem BioAssay AID624331 (National Center for Advancing Translational Sciences (NCATS), 2012).

Results filed as inconclusive are left out. Where a call stands in place of a potency, no number is given. Calls of active or inactive are those of the source. Calls come from the whole dose curve; as a rule, active = well fitted activation curve with a large enough effect; inconclusive = small, poorly fitted or top-dose-only effect; inactive = no such curve, though single readings can be large or run the other way.
Potency is the fitted concentration of half-maximal effect.

A short description of the assay: qHTS assay for re-activators of p53 using a Luc reporter: Hit Validation with no p53 Expressed. The note with it: p53-null cells, luciferase reporter counter-screen; series mostly up to 46.1 µM. The procedure, abridged: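 Counter-screen of primary hits in a cell line not transfected with p53, in Opti-MEM with 10% FBS; compounds at several concentrations (10 mM stock, 1:5; top 46.1 µM in well), 24 h at 37 deg C, 5% CO2. Luminescence read after 10 min with Amplite reagent.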
(qHTS replaces the single test concentration by a dilution series.)
As for `CCCCCNC(=O)N[C@H](C(=O)O)C(C)C`, the Potency result was “inactive”.
Then `Cn1c(C(=O)Nc2ccc3c(c2)OCCO3)cc2sccc21`, with 1.16 µM (active); and `Cc1ccc(C(=O)NCC(=O)N2CCCCCC2)cc1`, with “inactive”.
As for `CC(C)c1ccc(C(O)c2nc3ccccc3n2C)cc1` (stereo unspecified), the entry is “inactive”; as for `Cc1cccnc1NC(=O)c1ccc([N+](=O)[O-])o1`, “inactive”; as for `Brc1ccccc1-c1nc(-c2ccccc2)no1`, “inactive”.
As for `COc1ccc(C(c2nnnn2CCc2ccccc2)N2CCN(C3CCCC3)CC2)cc1` (stereo unspecified), the entry is “inactive”; as for `COc1ccc(-n2cc(-c3ccccc3)[nH]c2=S)cc1`, “inactive”; as for `COc1ccc2oc(C(=O)Nc3nc(C)cs3)c(C)c2c1`, “inactive”.
As for `O=C1NCCCc2c1oc1ccc(O)cc21`, the Potency entry was “inactive”.
Turning to `CCCSc1ccc2nc(-c3ccccc3)cn2c1`, the Potency result was “inactive”.
Then `Cc1ccc(NC(=O)c2cc(C)n(-c3ccccc3)c2C)cc1`, with “inactive”; and `CN(C)c1ccc(NC(=O)CCCc2ccccc2)cc1`, with “inactive”.
As for `O=C(CN1C(=O)NC2(CCCc3ccccc32)C1=O)c1ccc(F)cc1` (stereo unspecified), the entry is “inactive”; as for `O=C(/C=C/Nc1ccc(F)cc1F)c1cccs1`, “inactive”.
`Cc1ccc2c(c1)C(N1CCCC1=O)CC(c1ccco1)N2` (stereo unspecified): the Potency result was “inactive”.
Consider `COc1cccc(C(=O)c2sc(NC(C)C)nc2N)c1`, for which the Potency result was “inactive”.
Then `O=C(NC(=S)Nc1ccccc1Br)C1CCCCC1`, with “inactive”; and `O=C(NC(=S)NC1CCCCC1)c1ccccc1[N+](=O)[O-]`, with “inactive”; and `COc1ccc(CCC(=O)NC(C)C2CCCO2)cc1` (stereo unspecified), with “inactive”.
Then `CCN1C(=O)C(=O)N(CC(=O)c2cc(C)n(C3CC3)c2C)C1=O`, with “inactive”.
